The source made the active and inactive calls. Rule for the calls: active = hit-call score of the fitted dose curve at least 0.9, where 1 is the maximum; inactive = score below 0.9.
Assays:
Conditions in all cases: mRNA level, 48 h; actives raise or lower the signal
[1] = read-out: Cytochrome P450 (CYP24A1), CYP24A1 (gene 1591); assay: LTEA_HepaRG_CYP24A1: Life Technologies and Expression Analysis (LTEA) Assay for Cytochrome P450 (CYP24A1) using HepaRG (AID 2283478)
Summary of the method: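 qRT-PCR read-out: CYP24A1 transcript levels normalized to three housekeeping genes, bidirectional curve fits against 0.5% DMSO baseline. Human HepaRG cells treated 48 h with chemicals at eight concentrations from 100 uM in half-log steps.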

[2] = read-out: Cytochrome P450 (CYP1A2), CYP1A2 (gene 1544); assay: LTEA_HepaRG_CYP1A2: Life Technologies and Expression Analysis (LTEA) Assay for Cytochrome P450 (CYP1A2) using HepaRG (AID 2283479)
Summary of the method: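 HepaRG, 48 h exposure, top 100 uM, half-log 8-pt, 0.5% DMSO vehicle, duplicates. Readout: TaqMan qRT-PCR of CYP1A2 mRNA, housekeeping-normalized (ACTB/GAPDH/POLR2A). Gain/loss fit relative to DMSO baseline.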

[3] = read-out: cysteine-aspartic acid protease (CASP8), CASP8 (gene 841); assay: LTEA_HepaRG_CASP8: Life Technologies and Expression Analysis (LTEA) Assay for cysteine-aspartic acid protease (CASP8) using HepaRG (AID 2283480)
Summary of the method: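 qRT-PCR readout of CASP8 mRNA, normalized to three housekeeping genes, after 48 h chemical exposure of HepaRG cells; 8-point half-log series, top 100 uM, 0.5% DMSO vehicle. Bidirectional curve fitting against DMSO baseline.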

[4] = read-out: Cytochrome P450 (CYP2B6), CYP2B6 (gene 1555); assay: LTEA_HepaRG_CYP2B6: Life Technologies and Expression Analysis (LTEA) Assay for Cytochrome P450 (CYP2B6) using HepaRG (AID 2283481)
Summary of the method: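 Read-out is CYP2B6 mRNA by TaqMan qRT-PCR, normalized to three housekeeping genes and fitted bidirectionally against 0.5% DMSO baseline. Human HepaRG cells received test chemicals for 48 h, top concentration 100 uM, half-log dilutions.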

[5] = read-out: Cytochrome P450 2C19 (Homo sapiens) (UniProt P33261); assay: LTEA_HepaRG_CYP2C19: Life Technologies and Expression Analysis (LTEA) Assay for CYP2C19 using HepaRG (AID 2283482)
Summary of the method: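 HepaRG, 48 h chemical exposure, 8-pt half-log series from 100 uM in 0.5% DMSO, duplicates. Readout: CYP2C19 mRNA by TaqMan qRT-PCR, housekeeping-normalized. Bidirectional fit vs DMSO baseline; phenobarbital 1mM as induction control.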

CYP2C9 (gene 1559) = assay: LTEA_HepaRG_CYP2C9: Life Technologies and Expression Analysis (LTEA) Assay for CYP2C9 using HepaRG (AID 2283484)
Summary of the method: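 HepaRG, 48 h dosing, 8-pt half-log series, top 100 uM, 0.5% DMSO vehicle. Read-out: CYP2C9 transcript by TaqMan qRT-PCR, housekeeping-normalized (ACTB/GAPDH/POLR2A). Gain or loss fitted vs DMSO baseline.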

CYP2E1 (gene 1571) = assay: LTEA_HepaRG_CYP2E1: Life Technologies and Expression Analysis (LTEA) Assay for CYP2E1 using HepaRG (AID 2283485)
Summary of the method: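 CYP2E1 transcript was measured by TaqMan qRT-PCR in human HepaRG cultures after 48 h chemical exposure (top 100 uM, half-log steps, 0.5% DMSO vehicle). Housekeeping-gene normalization; gain or loss fitted relative to DMSO baseline.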

CYP4A11 (gene 1579) = assay: LTEA_HepaRG_CYP4A11: Life Technologies and Expression Analysis (LTEA) Assay for CYP4A11 using HepaRG (AID 2283486)
Summary of the method: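 CYP4A11 transcript levels were quantified by TaqMan qRT-PCR after HepaRG human liver cells were treated for 48 hours with test chemicals (top 100 uM, half-log dilutions, 0.5% DMSO). Gain or loss of signal was fitted relative to DMSO.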

[6] = read-out: DNA damage-inducible transcript 3 (DDIT3), DDIT3 (gene 1649); assay: LTEA_HepaRG_DDIT3: Life Technologies and Expression Analysis (LTEA) Assay for DNA damage-inducible transcript 3 (DDIT3) using HepaRG (AID 2283488)
Summary of the method: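 qRT-PCR readout (Fluidigm TaqMan), housekeeping-normalized to ACTB, GAPDH, POLR2A. HepaRG cells, 48 h exposure, 8-point half-log series from 100 uM in 0.5% DMSO, duplicates. Gain or loss of signal fitted against DMSO baseline.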

[7] = read-out: Pro-epidermal growth factor (Homo sapiens) (UniProt P01133); assay: LTEA_HepaRG_EGF: Life Technologies and Expression Analysis (LTEA) Assay for Epidermal growth factor (EGF) using HepaRG (AID 2283489)
Summary of the method: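 qRT-PCR readout of EGF transcript after 48 h chemical exposure of HepaRG cells; eight concentrations from 100 uM down in half-log steps, duplicate wells, 0.5% DMSO vehicle. Bidirectional curve fitting against DMSO baseline.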

[8] = read-out: Early growth response protein 1 (EGR1) transcription factor, EGR1 (gene 1958); assay: LTEA_HepaRG_EGR1: Life Technologies and Expression Analysis (LTEA) Assay for Early growth response protein 1 (EGR1) transcription factor using HepaRG (AID 2283490)
Summary of the method: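 HepaRG, 48 h exposure, 8-pt half-log series from 100 uM, 0.5% DMSO vehicle; EGR1 transcript by TaqMan qRT-PCR (Fluidigm array), housekeeping-normalized; bidirectional fit relative to DMSO baseline.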

[9] = read-out: Ezrin (EZR), EZR (gene 7430); assay: LTEA_HepaRG_EZR: Life Technologies and Expression Analysis (LTEA) Assay for Ezrin (EZR) using HepaRG (AID 2283491)
Summary of the method: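 Read-out is EZR transcript level by qRT-PCR, normalized to three housekeeping genes and fitted bidirectionally against the DMSO control. Human HepaRG cells received test chemicals for 48 h at eight half-log concentrations up to 100 uM in 0.5% DMSO.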

CYP3A5 (gene 1577) = assay: LTEA_HepaRG_CYP3A5: Life Technologies and Expression Analysis (LTEA) Assay for CYP3A5 using HepaRG (AID 2283493)
Summary of the method: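 qRT-PCR read-out: CYP3A5 transcript in HepaRG lysates, housekeeping-normalized (ACTB/GAPDH/POLR2A), fitted bidirectionally against 0.5% DMSO baseline. Exposure 48 h, eight half-log concentrations up to 100 uM, duplicates.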

[10] = read-out: Fatty Acid-Binding Protein 1 (FABP1), FABP1 (gene 2168); assay: LTEA_HepaRG_FABP1: Life Technologies and Expression Analysis (LTEA) Assay for Fatty Acid-Binding Protein 1 (FABP1) using HepaRG (AID 2283494)
Summary of the method: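 qRT-PCR readout of FABP1 transcript (normalized to three housekeeping genes) after 48 h chemical exposure of HepaRG cells; eight concentrations, half-log steps, max 100 uM, 0.5% DMSO vehicle; gain or loss fitted relative to DMSO baseline.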

[11] = read-out: Cytochrome P450 4A22 (Homo sapiens) (UniProt Q5TCH4); assay: LTEA_HepaRG_CYP4A22: Life Technologies and Expression Analysis (LTEA) Assay for Cytochrome P450 4A22 (CYP4A22) using HepaRG (AID 2283495)
Summary of the method: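 HepaRG, 48 h post-plating -> serum-free induction medium; dosed 48 h, duplicate, 8 conc. (100 uM top, half-log), 0.5% DMSO. Readout: CYP4A22 mRNA by qRT-PCR, ACTB/GAPDH/POLR2A normalization; gain/loss fit relative to DMSO.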

[12] = read-out: Cytochrome P450 7A1 (Homo sapiens) (UniProt P22680); assay: LTEA_HepaRG_CYP7A1: Life Technologies and Expression Analysis (LTEA) Assay for Cytochrome P450 7A1 (CYP7A1) using HepaRG (AID 2283496)
Summary of the method: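 Using 0.5% DMSO as vehicle and baseline, chemicals were tested in duplicate over an 8-point range from 100 uM on HepaRG cells for 48 h; qRT-PCR signals were normalised to ACTB, GAPDH and POLR2A.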

[13] = read-out: Glutathione S-Transferase (GSTA2), GSTA2 (gene 2939); assay: LTEA_HepaRG_GSTA2: Life Technologies and Expression Analysis (LTEA) Assay for Glutathione S-Transferase (GSTA2) using HepaRG (AID 2283497)
Summary of the method: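 qRT-PCR readout of GSTA2 transcript, normalized to three housekeeping genes, fitted bidirectionally against 0.5% DMSO baseline. Differentiated HepaRG cells received compound for 48 h at 8 concentrations (top 100 uM, half-log steps).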

[14] = read-out: Cytochrome P450 3A4 (Homo sapiens) (UniProt P08684); assay: LTEA_HepaRG_CYP3A4: Life Technologies and Expression Analysis (LTEA) Assay for CYP3A4 using HepaRG (AID 2283487)
Summary of the method: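 HepaRG, 48 h exposure, 8-pt CRC from 100 uM (half-log), 0.5% DMSO, duplicates; serum-free induction medium. Readout: CYP3A4 mRNA, qRT-PCR, ACTB/GAPDH/POLR2A normalization. Bidirectional fit vs DMSO.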

[15] = read-out: Cytochrome P450 3A7 (Homo sapiens) (UniProt P24462); assay: LTEA_HepaRG_CYP3A7: Life Technologies and Expression Analysis (LTEA) Assay for CYP3A7 using HepaRG (AID 2283492)
Summary of the method: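 CYP3A7 transcript levels were read by TaqMan qRT-PCR on Fluidigm arrays after 48 h chemical exposure of human HepaRG cells, with housekeeping-gene normalisation. Eight half-log concentrations up to 100 uM in 0.5% DMSO were tested in duplicate.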

CYP2C8 (gene 1558) = assay: LTEA_HepaRG_CYP2C8: Life Technologies and Expression Analysis (LTEA) Assay for CYP2C8 using HepaRG (AID 2283483)
Summary of the method: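 HepaRG (human liver line), 48 h chemical exposure, 8-pt half-log series from 100 uM, 0.5% DMSO vehicle. Readout: CYP2C8 transcript by qRT-PCR, housekeeping-normalized. Bidirectional fit vs DMSO baseline.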

Measured: AC50

Cytochrome P450 2C19 (Homo sapiens), sequence (P33261 whole entry, looked up): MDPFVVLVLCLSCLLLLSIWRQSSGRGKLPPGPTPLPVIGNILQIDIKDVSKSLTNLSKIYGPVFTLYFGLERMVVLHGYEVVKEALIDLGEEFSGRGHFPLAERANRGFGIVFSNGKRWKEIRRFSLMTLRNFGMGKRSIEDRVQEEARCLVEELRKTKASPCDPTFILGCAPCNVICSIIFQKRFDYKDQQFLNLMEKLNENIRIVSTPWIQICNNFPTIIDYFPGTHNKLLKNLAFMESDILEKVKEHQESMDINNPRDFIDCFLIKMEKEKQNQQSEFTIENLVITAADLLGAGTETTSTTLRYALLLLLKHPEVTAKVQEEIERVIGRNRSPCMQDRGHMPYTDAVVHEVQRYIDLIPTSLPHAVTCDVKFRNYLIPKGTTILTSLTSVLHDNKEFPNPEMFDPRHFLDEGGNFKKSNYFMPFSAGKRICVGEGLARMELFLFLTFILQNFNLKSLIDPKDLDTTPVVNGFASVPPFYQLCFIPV
Cytochrome P450 3A7 (Homo sapiens), sequence (P24462 whole entry, looked up): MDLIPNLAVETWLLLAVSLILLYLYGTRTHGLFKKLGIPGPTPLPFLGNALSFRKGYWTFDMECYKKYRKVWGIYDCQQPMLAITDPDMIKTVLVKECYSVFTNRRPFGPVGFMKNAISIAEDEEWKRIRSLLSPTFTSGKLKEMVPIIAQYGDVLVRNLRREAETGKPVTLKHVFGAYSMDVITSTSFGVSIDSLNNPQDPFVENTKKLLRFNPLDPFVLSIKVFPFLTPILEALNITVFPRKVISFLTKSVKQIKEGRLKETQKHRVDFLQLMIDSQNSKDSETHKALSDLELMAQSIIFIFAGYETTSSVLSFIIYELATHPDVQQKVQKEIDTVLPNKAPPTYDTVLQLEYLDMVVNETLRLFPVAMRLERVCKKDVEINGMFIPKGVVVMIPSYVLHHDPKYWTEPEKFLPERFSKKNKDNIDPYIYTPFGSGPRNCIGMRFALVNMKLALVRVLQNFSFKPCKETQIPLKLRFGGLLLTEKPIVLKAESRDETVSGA
Cytochrome P450 3A4 (Homo sapiens), sequence (P08684 whole entry, looked up): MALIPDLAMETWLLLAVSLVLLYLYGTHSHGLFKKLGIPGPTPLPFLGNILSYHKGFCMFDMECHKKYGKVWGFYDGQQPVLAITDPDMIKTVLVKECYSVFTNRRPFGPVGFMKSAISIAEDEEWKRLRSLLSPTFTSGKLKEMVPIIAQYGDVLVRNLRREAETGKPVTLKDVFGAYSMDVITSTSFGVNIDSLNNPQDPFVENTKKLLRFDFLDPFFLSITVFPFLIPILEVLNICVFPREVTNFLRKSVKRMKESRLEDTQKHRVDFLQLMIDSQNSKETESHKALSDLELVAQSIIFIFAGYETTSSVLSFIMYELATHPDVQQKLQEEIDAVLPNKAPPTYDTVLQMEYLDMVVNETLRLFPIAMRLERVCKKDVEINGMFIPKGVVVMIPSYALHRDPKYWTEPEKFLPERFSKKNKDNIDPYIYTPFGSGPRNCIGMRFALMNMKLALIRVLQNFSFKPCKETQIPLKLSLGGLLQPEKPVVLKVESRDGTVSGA

Nc1ccccc1N
inactive: [1] | [3] | [6] | [7] | [9]
active: [2] 2.19 µM | [4] 69 µM | [5] 71.8 µM | CYP2C9 (gene 1559) 71 µM | CYP2E1 (gene 1571) 73.1 µM | CYP4A11 (gene 1579) 66.5 µM | [8] 30 µM | CYP3A5 (gene 1577) 51.3 µM | [10] 72.6 µM | [11] 64.6 µM | [12] 79.9 µM | [13] 74.9 µM

Cc1ccc(N(C)C)cc1
active: [2] 23.9 µM | [4] 50 µM
not listed: [13] | CYP2C8 (gene 1558)
inactive: all other assays above

CC(=O)Oc1ccccc1C(=O)O
active: [2] 50 µM
not listed: CYP2C9 (gene 1559) | CYP2C8 (gene 1558)
inactive: all other assays above

CCCCc1ccc2c(n1)[C@@H](c1ccc(OC)cc1C[C@H](C)C(=O)O)[C@H](C(=O)O)[C@H]2c1ccc2c(c1)OCO2
inactive: all assays above

CCCCCCCCCCCCCCCCCC(=O)O
not listed: [5] | CYP2C9 (gene 1559) | [13]
inactive: all other assays above

CCc1c(C(=O)NN2CCCCC2)nn(-c2ccc(Cl)cc2Cl)c1-c1ccc(Br)cc1
inactive: [1] | [3] | [7] | [9]
active: [2] 91.8 µM | [4] 30 µM | [5] 34.6 µM | CYP2C9 (gene 1559) 30.4 µM | CYP2E1 (gene 1571) 22.4 µM | CYP4A11 (gene 1579) 15.9 µM | [14] 31.7 µM | [6] 32.5 µM | [8] 12.2 µM | [15] 23.1 µM | CYP3A5 (gene 1577) 50 µM | [10] 36.2 µM | [11] 15.8 µM | [12] 37.6 µM | [13] 31.7 µM

Cc1nc(C)nc(N2C[C@@H](C)N(c3ccnc([C@@H](C)O)n3)[C@@H](C)C2)n1
active: CYP2C9 (gene 1559) 25 µM | CYP4A11 (gene 1579) 9.39 µM | [15] 13.8 µM | [11] 0.682 µM | [13] 25 µM
not listed: CYP2C8 (gene 1558)
inactive: all other assays above

CC1(C)CC(N=C=O)CC(C)(CN=C=O)C1 (stereo not given)
active: CYP2E1 (gene 1571) 24 µM | [10] 26.2 µM
not listed: [13]
inactive: all other assays above

NCC1(Cc2noc(=O)[nH]2)CCCCC1
not listed: [5] | [13]
inactive: all other assays above

Cc1c(C(=O)O)c(O)cc2c1C(=O)c1c(O)c([C@@H]3O[C@H](CO)[C@@H](O)[C@H](O)[C@H]3O)c(O)c(O)c1C2=O
not listed: CYP2C9 (gene 1559) | CYP2C8 (gene 1558)
inactive: all other assays above

COc1cc(C=O)ccc1O
not listed: CYP2C9 (gene 1559) | CYP2C8 (gene 1558)
inactive: all other assays above

Cc1ccc(C(C)C)c(O)c1
not listed: CYP2C8 (gene 1558)
inactive: all other assays above

CCOc1ccc2c(c1)C(C)=CC(C)(C)N2
active: [2] 13 µM | [4] 0.551 µM | CYP2E1 (gene 1571) 30 µM | [14] 1.73 µM | [15] 1.12 µM | [10] 50 µM | [12] 33.3 µM
not listed: [5] | CYP2C9 (gene 1559) | [13]
inactive: all other assays above

Oc1ccc2ccccc2c1N=Nc1ccccc1
inactive: [1] | [3] | [6] | [7] | [9] | [11]
active: [2] 0.232 µM | [4] 31.5 µM | [5] 9.92 µM | CYP2E1 (gene 1571) 21.5 µM | CYP4A11 (gene 1579) 27.1 µM | [14] 1.81 µM | [8] 3.53 µM | [15] 2.19 µM | CYP3A5 (gene 1577) 8.1 µM | [10] 16.2 µM | [12] 16.3 µM | [13] 3.38 µM

— PubChem BioAssay (EPA / NIEHS)
